GPR151 ag: human GPR151 activation. Q8TDV0. PathHunter beta-arrestin GPR151 cells, luminescence. activation, % at 11.2 µM. 650,000 tested, 1% active; in the data active = activation above about 4.9%
TEAD-YAP inh: TEAD-YAP interaction inhibition; HEK-TIYL cells, TEAD-Gal4/YAP UAS-luciferase luminescence; inhibition, % at 9.12 µM; 640,000 tested, 1.4% active; AID 1259422; in the data active = inhibition above about 32%
FBW7 activator: human FBW7 E3 ligase activation, primary screen. Q969H0. AlphaScreen FBW7–phospho-cyclin E peptide binding, activator screen. normalized activity (activation), % at 26.1 µM. 650,000 tested, 0.13% active; in the data active = normalized activity above about 1.9%;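 note: purified mutant Fbw7 with reduced substrate affinity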
MITF primary: human MITF inhibition, primary screen | inhibition, % at 2.6 µM | AID 1259374 | 650,000 tested, 0.91% active | AlphaScreen MITF homodimerization, bead proximity signal; in the data active = inhibition above about 50%
Target sequence (O75030 whole entry, looked up): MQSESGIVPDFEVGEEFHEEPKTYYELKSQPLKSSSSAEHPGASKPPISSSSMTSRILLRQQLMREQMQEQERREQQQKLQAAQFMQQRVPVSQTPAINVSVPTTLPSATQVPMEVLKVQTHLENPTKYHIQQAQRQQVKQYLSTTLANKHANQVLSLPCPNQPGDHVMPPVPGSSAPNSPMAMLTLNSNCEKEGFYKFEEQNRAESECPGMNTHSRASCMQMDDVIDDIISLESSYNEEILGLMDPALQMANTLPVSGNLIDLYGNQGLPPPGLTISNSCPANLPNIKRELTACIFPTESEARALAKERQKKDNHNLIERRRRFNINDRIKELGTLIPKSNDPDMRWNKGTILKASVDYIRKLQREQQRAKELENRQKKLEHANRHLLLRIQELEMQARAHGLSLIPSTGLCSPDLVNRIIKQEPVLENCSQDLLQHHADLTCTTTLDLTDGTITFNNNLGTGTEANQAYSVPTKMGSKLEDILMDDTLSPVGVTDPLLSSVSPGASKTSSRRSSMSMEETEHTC
Hits are given with their value; - = inactive. Most compounds without a hit are left out; they make up all but 3.5% or so of the library.

SMILES	GPR151 ag	TEAD-YAP inh	FBW7 activator	MITF primary
O=C(N/N=C/c1cc(Br)cc(I)c1O)c1cccnc1	-	68.3	-	-
COc1cc([N+](=O)[O-])ccc1NC(=S)NCc1ccco1	-	-	-	-
Cc1cc(C)cc(NC(=O)N2CCN(c3nccnc3NS(C)(=O)=O)CC2)c1	-	-	-	-
Cc1[nH]n(-c2ccccc2)c(=O)c1C(c1cccc(Br)c1)c1c(C)[nH]n(-c2ccccc2)c1=O	-	-	-	-
O=C1c2ccccc2C(=O)N1c1ccc(N2C(=O)c3ccccc3C2=O)c(Cl)c1	-	-	-	-
CNC(=O)/C(C#N)=C/c1c(Oc2ccccc2C)nc2c(C)cccn2c1=O	-	47	-	-
O=C1c2cccc3cccc(c23)C(=O)N1Cc1ccco1	-	-	-	-
CCOc1ccccc1NC(=O)c1cccs1	-	-	-	-
CCc1ccccc1NC(=O)c1c(NC(=O)c2ccccc2Cl)sc2c1CCC2	-	-	-	-
NC(=O)c1ccccc1NC(=O)c1ccc(CN2CCOCC2)cc1	-	36	-	-
CC(=O)Oc1ccc(N2C(=O)c3cccc(N)c3C2=O)cc1	-	-	-	-
CSc1ccc(-c2cc(=O)c3cc(O)ccc3o2)cc1	-	44.0	-	-
O=C(O)c1cccc(Nc2nc(-c3ccc(F)cc3)cs2)c1	-	-	-	-
NC(=NCc1ccccc1)c1cccc([N+](=O)[O-])c1	-	-	-	-
CCN(Cc1ccccc1)C(=O)Nc1ccc(-c2cn[nH]c2)cc1OC	-	-	-	-
CCCNC(=O)c1cccc(Nc2ccnn2C)n1	-	-	-	-
NCCOc1cc(-c2cn[nH]c2)ccc1NC(=O)C1COc2ccccc2C1 (stereo not drawn)	-	41	-	-
CCOC(=O)c1ccc(Nc2cc(C)nc3c(C)cc(C)cc23)cc1	-	47	-	-
COCCNC(=S)NNC(=O)CSCc1ccccc1Br	-	-	2.8	-
O=C(c1cn(-c2ccccc2)nc1-c1cccs1)N1CCOCC1	-	-	-	-
COc1cccc(-n2c(=S)sc3c(=O)n(-c4ccc(F)cc4)c(SCc4cccnc4)nc32)c1	-	-	-	-
COc1ccc(C2C(C(=O)N3CCCCC3)c3ccccc3C(=O)N2c2ccc(OC)cc2)cc1 (stereo not drawn)	-	-	-	-
COc1cc(C)c(NC(=O)Cn2cc(C(C)=O)c3ccccc32)cc1C	-	-	-	-
CCOc1cc(CN2CCN(Cc3cccc(Cl)c3)CC2)ccc1OC	-	-	-	-
COc1cc(CN2CCN(c3ccccn3)CC2)cc(Br)c1O	-	-	-	-
SMILES	GPR151 ag	TEAD-YAP inh	FBW7 activator	MITF primary
COc1cc(C2CC(c3c(O)cc(C)oc3=O)=Nc3ccccc3S2)cc(OC)c1O (stereo not drawn)	-	44	-	-
C/C(=N\NC(=O)c1ccc(O)c(O)c1)c1ccc(Br)c([N+](=O)[O-])c1	-	32	-	-
COc1ccc(OCC(=O)Nc2ccc(NC(=O)c3ccccc3)cc2)cc1	-	36	-	-
O=C(O)c1cccc(NC(=S)N/N=C/c2cc(Cl)ccc2O)c1	-	-	-	91
COC(=O)c1cc(NS(=O)(=O)c2ccc3[nH]c(=O)c(=O)[nH]c3c2)cc(C(=O)OC)c1	-	-	-	-
O=C(c1cc(N2C(=O)C3C4CCC(C4)C3C2=O)ccc1Cl)N1CCN(Cc2ccccc2)CC1 (stereo not drawn)	-	-	-	-
CCCCc1cc(=O)oc2cc(OCC(=O)OC)c(Cl)cc12	-	-	-	-
CCOC(=O)CSc1nc2ccsc2c(=O)n1-c1ccc(F)cc1	-	-	-	-
COc1cccc(/C=N/NC(=O)c2cc(C34CC5CC(CC(C5)C3)C4)[nH]n2)c1O	-	40	-	-
CC(NC(N)=O)C(=O)N1CCc2ccccc2C1 (stereo not drawn)	-	-	-	-
CCN(CC)c1ccc2c(C)cc(=O)oc2c1	-	-	-	-
COc1ccc(NC(=O)CCCCCn2c(SCc3cc(=O)n4cc(Cl)ccc4n3)nc3ccsc3c2=O)cc1	-	-	-	-
O=C(Nc1cc2cc(Br)ccc2oc1=O)c1ccc([N+](=O)[O-])cc1	-	-	-	-
CCc1ccccc1NC(=O)c1ccc(NCc2ccc(C)cc2)c([N+](=O)[O-])c1	-	57	-	-
CC(=O)NC(c1ccccc1Cl)c1ccc2cccnc2c1O (stereo not drawn)	-	89.8	-	-
CCC(CC)C(=O)N1CCc2c(C(=O)OC)c(OCCN3CCCCC3)cc(=O)n2CC1	-	-	-	-
Nc1ccc(-c2ccc3cnc(Nc4ccc(-n5cnc(N6CCOCC6)n5)cc4)nc3c2)cn1	-	65	-	-
CCCc1nc2c(=O)n(C)c(=O)nc-2n(C)n1	-	99	-	-
O=Cc1c(NC(=O)Cc2ccccc2)sc2c1CCCC2	-	-	2.0	-
Cc1ccn2cc(-c3ccccc3Br)nc2c1	-	32.5	-	-
O=C(O)c1cccc(N/N=C/c2cccc3ccccc23)c1	-	-	-	-

Screening results as filed in PubChem BioAssay.
